# Data published in PubChem BioAssay (NCATS).
# “And” between values parts separate entries of the source, which are not always exact repeats. Equal entries are not always repeated. Unmarked numbers belong to inactive results. Records with an inconclusive call do not appear. The source made the active and inactive calls. Unless noted, the call rests on the fitted dose curve; in most records, active means well fitted curve in either direction with a large enough effect (not every such curve was filed as active); inconclusive means small, poorly fitted or top-dose-only effect, or another doubt; inactive means flat fitted curve, though single readings scatter.
# How the values were obtained:
# [1] = AP1 Signaling Pathway (AID 357); details: ME-180 AP-1-bla reporter, EGF-induced, beta-lactamase ratio, 5 h; further: on the % scale 0 is the no-effect control and ±100 the full control effect
# In short: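 AP-1-bla ME-180 cells with beta-lactamase reporter under AP-1 response element, stimulated with EC50 EGF; compounds titrated, 5 hours at 37 degrees Celsius. CCF4 read at 460/530 nm ratio; positive and negative modulators judged by AC50.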
# [2] = biological target: Cytochrome P450 1A2 (Homo sapiens) (UniProt P05177); assay: p450-cyp1a2 (AID 410; calls by dose curve; further: potency means the concentration at half of the fitted maximal effect;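 on activity change, negative = inhibition: -100% = full effect of reference inhibitor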)
# Chain of Cytochrome P450 1A2 (Homo sapiens) (P05177 whole entry, looked up): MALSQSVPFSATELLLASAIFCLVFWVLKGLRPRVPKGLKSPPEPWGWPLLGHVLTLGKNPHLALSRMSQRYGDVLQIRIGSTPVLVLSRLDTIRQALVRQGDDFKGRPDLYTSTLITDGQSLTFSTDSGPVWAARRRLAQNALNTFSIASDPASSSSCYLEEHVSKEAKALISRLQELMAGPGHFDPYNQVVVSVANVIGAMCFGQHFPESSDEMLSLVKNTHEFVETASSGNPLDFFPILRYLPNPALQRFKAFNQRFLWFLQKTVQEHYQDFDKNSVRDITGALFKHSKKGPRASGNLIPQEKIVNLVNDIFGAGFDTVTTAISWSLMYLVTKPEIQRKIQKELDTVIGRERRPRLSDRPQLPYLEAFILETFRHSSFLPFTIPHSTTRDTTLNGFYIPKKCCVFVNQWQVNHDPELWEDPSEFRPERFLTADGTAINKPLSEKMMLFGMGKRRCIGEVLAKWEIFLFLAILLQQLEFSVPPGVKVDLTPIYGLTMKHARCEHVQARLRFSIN
# In short: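 Read-out is luminescence from luciferin produced by CYP1A2 demethylation of Luciferin-ME (100uM, at Km). Detection reagent stopped the 60 min NADPH-dependent reaction; signals were normalized to 57 uM furafylline.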
# [3] = NFAT Signaling Pathway (AID 444); details: Jurkat NFAT-bla M1, carbachol, beta-lactamase ratio, 5 h;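 further: carbachol stimulus at about its EC50 of 1 µM final; on the % scale 0 is the no-effect control and ±100 the full control effect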
# In short: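 Jurkat cells carrying an NFAT-driven β-lactamase reporter and co-transfected muscarinic M1 receptor were treated with compound plus carbachol (1 uM final, an EC50 level) for 5 h at 37 °C. CCF4 loading followed for 1 h at RT; 460/530 nm ratio gave %activity.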
# [4] = Stat Signaling Pathway (AID 446); details: ME-180 (cervical carcinoma) SIE beta-lactamase reporter, IL-6 stimulated, 5 h;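 further: ME-180 cervical cancer cells given 40 pM IL-6 alongside compound; SIE-controlled beta-lactamase reporter measured as 460/530 nm FRET emission ratio; on the % scale 0 is the no-effect control and ±100 the full control effect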
# In short: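 Normalization used AC90 stimulation (300 pM IL-6) and AC90 inhibition (125 nM pan-JAK inhibitor at 40 pM IL-6). The underlying signal is SIE-driven beta-lactamase in ME-180 cells after 5 h IL-6 exposure with compound.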
# [5] = biological target: Glucocorticoid receptor (Homo sapiens) (UniProt P04150); assay: GR-GFP Redistribution (AID 450;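 active means compounds whose dose series gives a full or clear partial fitted curve of increased nuclear translocation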; further: potency means the concentration at half of the fitted maximal effect); details: U2OS GR-GFP nuclear translocation, laser cytometry, 2 h
# Chain of Glucocorticoid receptor (Homo sapiens) (P04150 whole entry, looked up, the tested form may be a part): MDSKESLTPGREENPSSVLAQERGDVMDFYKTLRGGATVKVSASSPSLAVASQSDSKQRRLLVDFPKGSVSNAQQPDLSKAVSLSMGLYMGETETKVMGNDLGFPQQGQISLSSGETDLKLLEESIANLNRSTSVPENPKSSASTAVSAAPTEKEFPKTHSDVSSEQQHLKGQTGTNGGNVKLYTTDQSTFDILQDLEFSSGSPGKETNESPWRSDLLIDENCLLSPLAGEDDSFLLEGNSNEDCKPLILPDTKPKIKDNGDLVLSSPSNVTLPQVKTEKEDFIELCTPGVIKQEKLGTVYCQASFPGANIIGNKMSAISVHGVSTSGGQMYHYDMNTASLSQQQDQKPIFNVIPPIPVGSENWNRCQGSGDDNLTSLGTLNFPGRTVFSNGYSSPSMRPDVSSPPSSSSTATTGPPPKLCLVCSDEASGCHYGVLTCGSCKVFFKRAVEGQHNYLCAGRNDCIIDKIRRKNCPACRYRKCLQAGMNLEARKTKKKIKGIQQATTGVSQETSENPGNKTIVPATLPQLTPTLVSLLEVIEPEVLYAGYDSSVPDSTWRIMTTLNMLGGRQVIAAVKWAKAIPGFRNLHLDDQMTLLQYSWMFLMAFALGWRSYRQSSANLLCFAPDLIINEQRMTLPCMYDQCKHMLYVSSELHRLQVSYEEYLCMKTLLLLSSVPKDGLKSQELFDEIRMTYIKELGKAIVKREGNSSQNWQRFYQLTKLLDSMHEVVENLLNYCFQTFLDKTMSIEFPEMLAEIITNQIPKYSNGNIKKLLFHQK
# [6] = biological target: Glucocorticoid receptor (Homo sapiens) (UniProt P04150); assay: GR-EFC Redistribution (AID 451; calls by dose curve; further: potency means the concentration at half of the fitted maximal effect); details: CHO-K1 GR-EFC translocation, beta-gal luminescence, 2 h
# In short: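 CHO-K1 cells stably expressing nuclear-localized β-gal enzyme acceptor and GR fused C-terminally to the enzyme donor fragment; ligand-driven nuclear translocation restores β-gal by complementation. Compounds titrated up to 46 uM final, 2 h at 37 °C; luminescence read.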
# [7] = biological target: Mitogen-activated protein kinase 10 (Mus musculus) (UniProt Q61831); assay: JNK3 AlphaScreen Assay (AID 530);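 further: kinase came from lysate of stimulated human HepG2 cells; signal reports phosphorylation of biotinylated GST-cJun 1-79 at Ser73 with 10 µM ATP; on the % scale 0 is the no-effect control and ±100 the full control effect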
# In short: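 Biotinylated GST-cJun(1-79) served as substrate for JNK3 in HepG2 lysates stimulated with IL-1beta and TNF-alpha. ATP was 10 uM final, pH 7.6. Ser73 phosphorylation was quantified by AlphaScreen (680 nm excitation).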
# [8] = biological target: 3',5'-cyclic-AMP phosphodiesterase 4B (Homo sapiens) (UniProt Q07343); assay: qHTS Assay for Inhibitors of PDE-IV (AID 607; active means well fitted activation curve with a large enough effect in the main read-out, with a control signal flat, not every such curve was filed as active; further: % of control where 0% means no effect)
# Chain of 3',5'-cyclic-AMP phosphodiesterase 4B (Homo sapiens) (Q07343 whole entry, looked up): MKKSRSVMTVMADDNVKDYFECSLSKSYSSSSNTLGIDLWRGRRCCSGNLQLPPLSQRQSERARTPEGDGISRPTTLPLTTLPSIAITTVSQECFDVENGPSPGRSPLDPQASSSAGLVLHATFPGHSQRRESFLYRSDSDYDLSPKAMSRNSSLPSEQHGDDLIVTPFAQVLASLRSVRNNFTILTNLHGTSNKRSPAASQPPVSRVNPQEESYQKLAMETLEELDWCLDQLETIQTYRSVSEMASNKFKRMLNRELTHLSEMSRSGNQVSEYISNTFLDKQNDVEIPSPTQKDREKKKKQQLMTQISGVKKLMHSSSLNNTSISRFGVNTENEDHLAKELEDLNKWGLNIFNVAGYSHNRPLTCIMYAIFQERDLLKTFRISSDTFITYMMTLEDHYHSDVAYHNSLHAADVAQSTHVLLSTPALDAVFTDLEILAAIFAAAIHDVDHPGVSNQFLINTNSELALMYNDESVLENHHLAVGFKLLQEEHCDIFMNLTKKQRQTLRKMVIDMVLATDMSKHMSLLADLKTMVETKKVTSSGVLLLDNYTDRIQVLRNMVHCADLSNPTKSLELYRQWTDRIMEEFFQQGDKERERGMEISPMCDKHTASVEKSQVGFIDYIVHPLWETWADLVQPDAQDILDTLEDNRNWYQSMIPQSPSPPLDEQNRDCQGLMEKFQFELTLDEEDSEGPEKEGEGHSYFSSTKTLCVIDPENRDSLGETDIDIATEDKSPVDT
# In short: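 HEK293 ACTOne cells with CNG channel (1000/well), endogenous PDE4; membrane potential dye, compounds up to 22.9 uM final. Fluorescence Ex 535/Em 590; RO 20-1724 (100 uM final) as reference.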
# [9] = biological target: Cytochrome P450 2C9 (Homo sapiens) (UniProt P11712); assay: qHTS Assay for Inhibitors and Substrates of Cytochrome P450 2C9 (AID 883; active means well fitted curve in the direction sought with a large enough effect; an effect the other way counts as inactive or inconclusive; further: on the % scale 0 is the no-effect control and ±100 the full control effect; nearly all actives have a fitted effect of over 60% in size)
# Chain of Cytochrome P450 2C9 (Homo sapiens) (P11712 whole entry, looked up): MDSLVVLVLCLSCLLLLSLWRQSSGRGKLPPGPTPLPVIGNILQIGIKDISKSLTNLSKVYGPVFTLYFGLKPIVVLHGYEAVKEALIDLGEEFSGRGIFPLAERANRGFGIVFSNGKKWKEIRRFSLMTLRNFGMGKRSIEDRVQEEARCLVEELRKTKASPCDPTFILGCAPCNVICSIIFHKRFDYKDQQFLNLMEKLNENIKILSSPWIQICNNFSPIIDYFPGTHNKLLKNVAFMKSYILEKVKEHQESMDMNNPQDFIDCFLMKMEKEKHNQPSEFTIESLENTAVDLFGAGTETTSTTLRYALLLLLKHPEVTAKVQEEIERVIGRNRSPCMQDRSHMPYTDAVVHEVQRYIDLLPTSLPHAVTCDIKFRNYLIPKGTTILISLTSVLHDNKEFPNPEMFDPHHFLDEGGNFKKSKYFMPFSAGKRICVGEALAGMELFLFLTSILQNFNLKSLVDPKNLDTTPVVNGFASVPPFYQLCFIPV
# In short: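 CYP2C9 deoxyluciferin hydroxylation, 37C, 60 min with NADPH regeneration; 10nM enzyme, 100uM Luciferin-H (KM). Glo detection reagent stopped reaction; luminescence normalized to sulphaphenazole (57uM) full inhibition.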
# [10] = biological target: Cytochrome P450 2D6 (Homo sapiens) (UniProt P10635); assay: qHTS Assay for Inhibitors and Substrates of Cytochrome P450 2D6 (AID 891; active means well fitted curve in the direction sought with a large enough effect; an effect the other way counts as inactive or inconclusive;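 further: luciferin methyl ether substrate demethylated by CYP2D6 with NADPH regeneration; on the % scale 0 is the no-effect control and ±100 the full control effect; nearly all actives have a fitted effect of over 60% in size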)
# In short: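 Luminescent read-out of luciferin formed by 5 nM human CYP2D6 demethylating 30 uM Luciferin-ME EGE (Km level) over 60 min at room temperature after NADPH regeneration addition. Data normalized to full inhibition by 1.43 uM quinidine.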
# [11] = biological target: Cytochrome P450 2C19 (Homo sapiens) (UniProt P33261); assay: qHTS Assay for Inhibitors and Substrates of Cytochrome P450 2C19 (AID 899; active means well fitted curve in the direction sought with a large enough effect; an effect the other way counts as inactive or inconclusive; further: on the % scale 0 is the no-effect control and ±100 the full control effect; nearly all actives have a fitted effect of over 60% in size)
# In short: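 In 50mM KPO4, the reaction held 5nM enzyme and KM-level (10uM) Luciferin-H EGE; it ran 60 min at 37C after NADPH regeneration and a 10 min compound preincubation. Luminescence values were scaled to 57uM ketoconazole as complete inhibition.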
# [12] = biological target: Lysosomal acid glucosylceramidase (Homo sapiens) (UniProt P04062); assay: Glucocerebrosidase-p2 (AID 348; in the data active means potency below about 10 µM; further: potency means the concentration at half of the fitted maximal effect); details: purified GBA, blue fluorogenic substrate, 40 min
# Chain of Lysosomal acid glucosylceramidase (Homo sapiens) (P04062 whole entry, looked up): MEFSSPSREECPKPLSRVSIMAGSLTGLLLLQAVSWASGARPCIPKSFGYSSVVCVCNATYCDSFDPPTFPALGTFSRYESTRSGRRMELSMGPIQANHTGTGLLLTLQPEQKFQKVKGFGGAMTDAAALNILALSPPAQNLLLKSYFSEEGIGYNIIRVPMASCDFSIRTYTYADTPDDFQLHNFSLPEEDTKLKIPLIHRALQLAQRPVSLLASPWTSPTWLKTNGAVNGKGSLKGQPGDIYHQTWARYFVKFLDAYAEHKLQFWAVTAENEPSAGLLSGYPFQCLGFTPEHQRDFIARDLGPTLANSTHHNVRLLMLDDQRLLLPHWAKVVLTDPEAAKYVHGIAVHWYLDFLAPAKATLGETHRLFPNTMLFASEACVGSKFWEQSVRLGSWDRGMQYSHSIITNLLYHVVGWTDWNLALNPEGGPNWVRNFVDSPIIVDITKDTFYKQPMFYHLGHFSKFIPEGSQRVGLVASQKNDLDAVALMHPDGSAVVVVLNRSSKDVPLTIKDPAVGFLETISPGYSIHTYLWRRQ
# In short: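 Normal human glucocerebrosidase (0.2 nM) with blue fluorogenic substrate (80 uM final) in citrate/phosphate pH 5.9 with 10mM sodium taurocholate, 0.01% tween-20; 40 min RT, NaOH/glycine stop; fluorescence Ex 365/Em 440; AC50 from a titration from 0.6 nM upwards.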
# [13] = biological target: Muscarinic acetylcholine receptor M1 (Rattus norvegicus) (UniProt P08482); assay: qHTS Assay for Antagonists of Acetylcholine Muscarinic M1 Receptor: Kinetic Measurement of Intracellular Calcium Response (AID 943; active means well fitted curve in the direction sought with a large enough effect; an effect the other way counts as inactive or inconclusive;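 further: Fluo-4 calcium signal as peak divided by basal fluorescence over 4 min; nearly all actives have a fitted effect of over 75% in size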)
# Chain of Muscarinic acetylcholine receptor M1 (Rattus norvegicus) (P08482 whole entry, looked up): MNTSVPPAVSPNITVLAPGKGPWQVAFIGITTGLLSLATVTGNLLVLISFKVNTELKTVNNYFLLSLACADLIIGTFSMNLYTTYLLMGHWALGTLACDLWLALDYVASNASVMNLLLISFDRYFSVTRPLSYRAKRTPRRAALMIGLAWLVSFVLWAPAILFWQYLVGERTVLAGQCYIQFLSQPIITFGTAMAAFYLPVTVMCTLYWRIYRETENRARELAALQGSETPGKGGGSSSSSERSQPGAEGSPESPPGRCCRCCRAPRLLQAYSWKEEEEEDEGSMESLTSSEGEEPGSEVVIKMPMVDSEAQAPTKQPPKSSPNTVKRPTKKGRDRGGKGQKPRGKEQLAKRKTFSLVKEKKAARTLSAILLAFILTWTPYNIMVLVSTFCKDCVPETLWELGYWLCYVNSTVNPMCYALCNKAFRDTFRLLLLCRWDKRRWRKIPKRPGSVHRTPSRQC
# In short: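 Quantitative HTS in CHO-M1 (rat receptor) cells: 10 min compound exposure ahead of 100 nM carbachol, Fluo-4 fluorescence followed 4 min, value expressed as peak-to-basal ratio.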
# [14] = biological target: Muscarinic acetylcholine receptor M1 (Rattus norvegicus) (UniProt P08482); assay: qHTS Assay for Antagonists of Acetylcholine Muscarinic M1 Receptor: Measurement of IP-One Response (AID 944; active means well fitted curve in the direction sought with a large enough effect; an effect the other way counts as inactive or inconclusive; further: nearly all actives have a fitted effect of over 75% in size)
# In short: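 Antagonism was measured as loss of carbachol-driven (EC80) IP1 accumulation in CHO cells carrying rat M1, using a homogeneous IP-One TR-FRET kit read at 620 and 665 nm.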
# [15] = biological target: Pyruvate kinase (Leishmania mexicana) (UniProt Q27686); assay: qHTS Validation Assay for Inhibitors of Leishmania Mexicana Pyruvate Kinase (AID 945; active means well fitted curve in the direction sought with a large enough effect; an effect the other way counts as inactive or inconclusive;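 further: 0% = DMSO only neutral control wells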)
# Chain of Pyruvate kinase (Leishmania mexicana) (Q27686 2-499 E452W): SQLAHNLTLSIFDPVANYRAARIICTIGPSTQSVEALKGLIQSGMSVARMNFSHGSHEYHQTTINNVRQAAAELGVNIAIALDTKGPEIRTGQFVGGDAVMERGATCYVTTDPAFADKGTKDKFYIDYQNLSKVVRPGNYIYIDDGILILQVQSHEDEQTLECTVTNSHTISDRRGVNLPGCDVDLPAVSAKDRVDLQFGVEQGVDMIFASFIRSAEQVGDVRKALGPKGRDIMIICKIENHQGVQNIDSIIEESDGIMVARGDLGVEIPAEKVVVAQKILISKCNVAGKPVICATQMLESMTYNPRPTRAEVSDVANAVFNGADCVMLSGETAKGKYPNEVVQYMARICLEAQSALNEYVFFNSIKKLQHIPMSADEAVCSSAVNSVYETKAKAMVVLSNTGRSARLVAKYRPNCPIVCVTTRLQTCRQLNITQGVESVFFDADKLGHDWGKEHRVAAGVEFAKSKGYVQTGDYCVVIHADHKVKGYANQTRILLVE
# In short: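 Mutant LmPYK (E451W), 0.2 nM, plus 0.5 mM PEP and 0.1 mM ADP in 50 mM imidazole pH 7.2 containing 0.01% Tween 20 and 0.05% BSA. Incubated 1 h at room temperature; luminescence via PKLight, normalized to DMSO.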
# [16] = biological target: Pyruvate kinase PKM (Homo sapiens) (UniProt P14618); assay: qHTS Assay for Activators of Human Muscle Pyruvate Kinase (AID 954; active means well fitted curve in the direction sought with a large enough effect, not every such curve was filed as active;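 further: 0% = uninhibited enzyme and -100% = no enzyme or full thiadiazolimine inhibition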)
# Chain of Pyruvate kinase PKM (Homo sapiens) (P14618 whole entry, looked up): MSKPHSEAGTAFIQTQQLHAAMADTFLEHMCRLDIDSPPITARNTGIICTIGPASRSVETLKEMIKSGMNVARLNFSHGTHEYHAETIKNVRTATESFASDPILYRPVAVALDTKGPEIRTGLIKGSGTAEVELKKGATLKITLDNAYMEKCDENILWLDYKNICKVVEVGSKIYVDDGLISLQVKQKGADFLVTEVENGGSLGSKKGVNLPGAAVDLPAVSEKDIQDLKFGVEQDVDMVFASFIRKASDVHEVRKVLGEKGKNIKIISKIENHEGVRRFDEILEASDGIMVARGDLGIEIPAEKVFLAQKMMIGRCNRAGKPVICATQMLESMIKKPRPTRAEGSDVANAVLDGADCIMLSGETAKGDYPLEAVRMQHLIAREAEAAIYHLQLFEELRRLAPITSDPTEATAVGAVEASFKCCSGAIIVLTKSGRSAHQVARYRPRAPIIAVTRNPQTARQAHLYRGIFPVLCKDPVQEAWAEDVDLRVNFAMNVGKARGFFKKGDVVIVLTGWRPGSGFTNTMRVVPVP
# In short: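 Compound pinned into substrate mix (0.5 mM PEP, 0.1 mM ADP), then 0.1 nM PKM2 added; 1 h, RT. Stop/detection luciferase reagent added, luminescence read. Normalized to no-inhibition and no-enzyme or reference-inhibitor controls.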
# [17] = biological target: Alpha-galactosidase A (Homo sapiens) (UniProt P06280); assay: Counterscreen for Glucocerebrosidase Inhibitors: qHTS Assay for Human alpha-Galactosidase at pH 4.5 (AID 992; active means well fitted curve in the direction sought with a large enough effect; an effect the other way counts as inactive or inconclusive; further: 0% is about no effect)
# Chain of Alpha-galactosidase A (Homo sapiens) (P06280 whole entry, looked up): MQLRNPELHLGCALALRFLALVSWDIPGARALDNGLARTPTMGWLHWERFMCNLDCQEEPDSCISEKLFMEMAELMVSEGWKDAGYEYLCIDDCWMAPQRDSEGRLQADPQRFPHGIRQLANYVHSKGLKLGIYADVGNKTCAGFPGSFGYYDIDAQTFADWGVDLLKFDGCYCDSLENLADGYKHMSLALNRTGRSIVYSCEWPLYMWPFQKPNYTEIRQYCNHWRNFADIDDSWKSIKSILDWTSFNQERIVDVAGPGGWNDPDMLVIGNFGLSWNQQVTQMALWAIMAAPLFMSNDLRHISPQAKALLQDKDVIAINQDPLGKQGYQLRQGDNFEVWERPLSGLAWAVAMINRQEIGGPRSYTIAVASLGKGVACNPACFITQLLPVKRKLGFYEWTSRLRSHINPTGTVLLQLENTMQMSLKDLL
# In short: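 Steps: enzyme (2 nM final), then compound across 0.7 nM to 77 uM, then 80 uM fluorogenic galactopyranoside substrate; incubate 20 min at room temperature; quench at pH 10; measure fluorescence at 365/440 nm.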
# [18] = biological target: Ubiquitin carboxyl-terminal hydrolase 1 (Homo sapiens) (UniProt O94782); assay: Inhibitors of USP1/UAF1: Pilot qHTS (AID 504865; active means well fitted curve in the direction sought with a large enough effect; an effect the other way counts as inactive or inconclusive;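 further: rhodamine fluorescence freed from ubiquitin-rhodamine substrate followed over time; top concentration of the series differs between compounds; on the % scale 0 is the no-effect control and ±100 the full control effect; nearly all actives have a fitted effect of over 35% in size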)
# In short: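 In 50mM HEPES pH 7.8 containing 0.5mM EDTA, 1mM TCEP, 0.1 mg/ml BSA and 0.01% Tween-20, 1nM USP1/UAF1 is exposed to compound for 15 min, then Ub-Rho (150nM final) is added and fluorescence is read over time.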
# [19] = qHTS Assay for Identification of Small Molecule Antagonists for NFkB Signaling Pathway (AID 895; active means well fitted inhibition curve with a large enough effect in the signal ratio, with a control signal flat, not every such curve was filed as active; the % refers to the signal ratio; further: on the % scale 0 is the no-effect control and ±100 the full control effect)
# In short: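 NFkB-bla ME-180 cervical carcinoma cells with beta-lactamase reporter under NFkB response element; compounds added, then TNF alpha at 10 pM final (EC50), 5 h at 37 C. LiveBLAzer substrate 2 h, room temperature; emission 460/530 nm at 405 nm excitation.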
# [20] = at 7.69 µM (top of the series) unless noted
structure (smiles),measurement,setting,value
O=C(Nc1cc[c]([Sb](=[O])([OH])[OH])cc1)c1ccccc1,"activity change, negative = inhibition",[1]; [20],-1.71%
same,Potency,[2],5.01 µM (active)
same,"activity change, negative = inhibition",[3]; [20],23.1%
same,"activity, negative = inhibition",[4]; [20],-1.59%
same,Potency,[5],> 46 µM
same,Potency,[6],> 9.22 µM
same,"activity change, negative = inhibition",[7],-0.0598% [at 11.4 µM]
same,outcome,[8],inactive
same,"activity change, negative = inhibition",[9],2.5% [at 11.4 µM]
same,Potency,[10],inactive
same,Potency,[11],inactive
CCSCC[C@H](N)C(=O)O,Potency,[12],> 11.4 µM
same,"activity change, negative = inhibition",[1]; [20],4.84%
same,"activity change, negative = inhibition",[3]; [20],3.15%
same,"activity, negative = inhibition",[4]; [20],-0.0113%
same,Potency,[5],> 46 µM
same,"activity change, negative = inhibition",[7],3.04% [at 11.4 µM]
same,outcome,[8],inactive
C[C@@H](Cc1ccc(O)cc1)NC[C@@H](O)c1cc(O)cc(O)c1,"activity change, negative = inhibition",[1]; at 17.2 µM (top of the series),-20.6%
same,"activity change, negative = inhibition",[1]; at 38 µM (top of the series),-23%
same,Potency,[2],inactive
same,"activity change, negative = inhibition",[3]; at 17.2 µM (top of the series),-2.14%
same,"activity change, negative = inhibition",[3]; at 38 µM (top of the series),-6.03%
same,"activity, negative = inhibition",[4]; at 17.2 µM (top of the series),-8.37%
same,"activity, negative = inhibition",[4]; at 38 µM (top of the series),-28.1%
same,Potency,[5],> 46 µM and > 20.6 µM
same,Potency,[6],> 46 µM and > 20.6 µM
same,Potency,[7],inactive
same,outcome,[8],inactive
same,Potency,[13],inactive
same,Potency,[14],inactive
same,outcome,[15],inactive
same,outcome,[16],inactive
same,outcome,[17],inactive
same,Potency,[18],inactive
O=C(O)[C@H]1CCN1,"activity change, negative = inhibition",[1]; [20],-3.07% [at 38 µM]
same,Potency,[2],inactive
same,"activity change, negative = inhibition",[3]; [20],0.684% [at 38 µM]
same,"activity, negative = inhibition",[4]; [20],3.4% [at 38 µM]
same,Potency,[5],> 46 µM
same,Potency,[6],> 46 µM
same,Potency,[7],inactive
same,outcome,[8],inactive
same,Potency,[9],inactive
same,Potency,[19],inactive
same,Potency,[13],inactive
same,Potency,[14],inactive
same,outcome,[15],inactive
same,outcome,[16],inactive
same,outcome,[17],inactive
O=C(Nc1ccc([As](=O)(O)O)cc1)Nc1cccc(Cl)c1Cl,Potency,[12],> 11.4 µM
same,"activity change, negative = inhibition",[1]; [20],-0.577%
same,"activity change, negative = inhibition",[3]; [20],6.56%
same,Potency,[5],> 46 µM
same,"activity change, negative = inhibition",[7],0.483% [at 11.4 µM]
same,outcome,[8],inactive
